Drawing on PubChem BioAssay (EPA / NIEHS), this text covers outcome and AC50 for 34 molecules.

The structures appear in SMILES notation. Several values for one entry are separate records, joined by “and”; a condition that tells them apart may be missing. Equal values may be shown once. More than one record can exist for a structure, and the calls need not agree. Activity calls are given as the source filed them. How the source made its calls: active means hit-call score of the fitted dose curve at least 0.9, where 1 is the maximum; inactive means score below 0.9.

Read-out in the experiment: Interleukin-8 (IL8), CXCL8 (gene 3576)
As to the kind of experiment: BSK_IMphg_IL8: BioMAP Diversity Plus: IMphg Assay for Interleukin-8 (IL8) Biomarker Activity (AID 2284277). Conditions: primary human endothelial cells with macrophages. The procedure:
BSK_IMphg is a cell-based, multiplexed-readout assay that uses venular endothelial cells and macrophages, a human vascular primary cell, with measurements taken at 24 hours after chemical dosing in a microplate: 96-well plate.BSK_IMphg_IL8 is an assay component measured in the BSK_IMphg assay. It measures IL-8 antibody related to regulation of gene expression using ELISA technology.Data from the assay component BSK_IMphg_IL8 was analyzed at the endpoint, BSK_IMphg_IL8, in the positive analysis fitting direction relative to DMSO as the negative control and baseline of activity. Using a type of binding reporter, gain or loss-of-signal activity can be used to understand protein changes. To generalize the intended target to other relatable targets, this assay endpoint is annotated to the 'cytokine' intended target family, where the subfamily is 'interleukins'.
The levels of cell surface (or secreted, indicated by the prefix "s") biomarker endpoints were measured by ELISA. Overt cytotoxicity to cells in confluent adherent cultures (all systems other than the BT system) was assessed by measuring total protein levels using sulforhodamine B (SRB) staining in parallel cultures at the time of biomarker measurements, indicated as SRB endpoints. For proliferation assays for adherent cell types, individual cell types are cultured at sub-confluence and relative cell numbers quantified by SRB staining at time points optimized for each system (48 h: 3C and CASM3C systems; 72 h: BT and HDF3CGF systems; 96 h: SAg system). SRB was performed by staining cells with 0.1% SRB after fixation with 10% TCA and reading wells at 560 nm.Viability and proliferation of PBMC (T cells) was quantified by Alamar Blue reduction for the SAg and BT systems. For PBMC viability (referred to as PBMC Cytotoxicity within the assay endpoint names), cells were plated (75,000/well in a 96-well plate) and then chemical samples added for 1 h before addition of activators, SEB and TSST-1 (20 ng/mL final concentration each). Cells were incubated for 90 h. Then, Alamar Blue (20 uL/well) (Invitrogen, Cat DAL1100) was added for 6 h, and the plates were read with a fluorescence microplate reader at 546/580 nm (excitation/emission). For PBMC proliferation, cells were plated and activated as above but incubated for only 16 h prior to addition of Alamar Blue. Plates were read after 6 h.
On to `O=S(=O)(O)CCC(F)(F)C(F)(F)C(F)(F)C(F)(F)F`, for which the outcome was inactive.

As for `NC(=O)C(F)(F)C(F)(F)C(F)(F)C(F)F`, the outcome was inactive.

As to `CCN(CCO)S(=O)(=O)C(F)(F)C(F)(F)C(F)(F)C(F)(F)C(F)(F)C(F)(F)C(F)(F)C(F)(F)F`, the outcome was inactive and the AC50 (usually the concentration giving half of the maximal activity seen) is 50.9 µM (active).

Turning to `C=CC(=O)OCCC(F)(F)C(F)(F)C(F)(F)C(F)(F)F`, the result was inactive.

As to `O=C(O)C(F)(F)OC(F)(F)C(F)(F)OC(F)(F)C(F)(F)OC(F)(F)F`, the result was inactive; the AC50 was 5.47 µM (active) and 14.2 µM (active).

Take `O=S(=O)(Cl)C(F)(F)C(F)(F)C(F)(F)C(F)(F)C(F)(F)C(F)(F)C(F)(F)C(F)(F)F`: the AC50 was 36.7 µM (active) and the result was inactive.

Turning to `OCCCCC(F)(F)C(F)(F)C(F)(F)C(F)(F)F`, the outcome was inactive.

Regarding `NC(=O)C(F)(F)C(F)(F)C(F)(F)F`, the result was inactive.

Take `NC(O)(C(F)(F)F)C(F)(F)F`: the outcome was inactive.

As to `O=S(=O)(OCC(F)(F)F)C(F)(F)C(F)(F)C(F)(F)C(F)(F)F`, the result was inactive.

As for `NCC(F)(F)C(F)(F)C(F)(F)C(F)(F)C(F)(F)C(F)(F)C(F)(F)C(F)(F)F`, the result was inactive.

In the case of `O=S(=O)(O)CCC(F)(F)C(F)(F)C(F)(F)C(F)(F)C(F)(F)C(F)(F)C(F)(F)C(F)(F)F`, the result was inactive.

As to `COC(F)(C(F)F)C(F)(F)F` (stereo not given), the result was inactive.

On to `CNS(=O)(=O)C(F)(F)C(F)(F)C(F)(F)C(F)(F)C(F)(F)C(F)(F)C(F)(F)C(F)(F)F`, for which the result was inactive and the AC50 is 14.5 µM (active).

For the molecule `NCC(F)(F)C(F)(F)C(F)(F)C(F)(F)C(F)(F)C(F)(F)F`, the result was inactive.

Regarding `OC(O)C(F)(F)C(F)(F)F`, the outcome was inactive.

`OCC(O)CC(F)(F)C(F)(F)C(F)(F)C(F)(F)C(F)(F)C(F)(F)C(F)(F)C(F)(F)F` (stereo not given): the outcome was inactive.

Regarding `OCC(F)(F)C(F)(F)C(F)(F)C(F)(F)C(F)(F)C(F)(F)C(F)(F)C(F)(F)CO`, the AC50 was 48.8 µM (active) and 48.9 µM (active).

In the case of `FC(F)(F)C(F)(F)C(F)(F)C(F)(F)C(F)(F)C(F)(F)CC[Si](Cl)(Cl)Cl`, the result was inactive.

For the molecule `NS(=O)(=O)C(F)(F)C(F)(F)C(F)(F)C(F)(F)C(F)(F)C(F)(F)F`, the AC50 is 16.3 µM (active) and 8.64 µM (active).

With `O=C(Cl)C(F)(F)C(F)(F)C(F)(F)C(F)(F)C(F)(F)C(F)(F)F`, the AC50 is 15.8 µM (active) and 21.5 µM (active); the result was inactive.

Turning to `C=CC(=O)OCC(F)(F)C(F)(F)C(F)(F)COC(=O)C=C`, the AC50 is 50.7 µM (active) and 45.9 µM (active).

Take `C[Si](Cl)(Cl)CCC(F)(F)C(F)(F)C(F)(F)C(F)(F)C(F)(F)C(F)(F)F`: the result was inactive.

For the molecule `O=C(O)C(F)(F)C(F)(F)C(F)(F)OC(F)(F)F`, the outcome was inactive.

Regarding `C=CC(=O)OCC(F)(F)C(F)(F)C(F)(F)C(F)(F)C(F)(F)C(F)(F)C(F)(F)C(F)F`, the outcome was inactive.

In the case of `O=C(O)C(F)(F)C(F)(F)C(F)(F)OC(F)(C(F)(F)F)C(F)(F)F`, the result was inactive and the AC50 was 16.1 µM (active).

For `O=C(F)C1(F)C(F)(F)C(F)(F)C(F)(F)C(F)(F)C1(F)F`, the result was inactive.

Take `O=C(Cl)C(F)(F)C(F)(F)C(F)(F)C(F)(F)C(F)(F)C(F)(F)C(F)(F)F`: the concentration at half-maximal activity (AC50) is 30 µM (active) and 36.9 µM (active).

For `O=C(O)C(F)(F)C(F)(F)C(F)(F)C(=O)O`, the result was inactive.

Turning to `O=C(O)C(F)(F)C(F)(F)C(F)(F)C(F)(F)C(F)(F)C(F)(F)C(F)F`, the AC50 is 30 µM (active) and 21.7 µM (active) and 32.1 µM (active).

Turning to `OCC(F)(F)C(F)(F)C(F)(F)C(F)(F)C(F)(F)C(F)(F)CO`, the outcome was inactive.

For `CO[Si](C)(CCC(F)(F)C(F)(F)C(F)(F)C(F)(F)C(F)(F)C(F)(F)F)OC`, the outcome was inactive.

For `NC(=O)C(F)(F)C(F)(F)C(F)(F)C(F)(F)C(F)(F)C(F)(F)C(F)(F)F`, the result was inactive.

`CCOC(=O)CC(=O)C(F)(F)C(F)(F)F`: the result was inactive.
